Compounds without any hit were thinned out: in the full panel of roughly 79,000, 15% have a hit. The source made the active and inactive calls. Rule as the data show it: active = growth inhibition above about 70%; inactive = the rest.
Experiments:
[1] = NCI Yeast Anticancer Drug Screen. Data for the rad52 strain (AID 147);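 also: 0% = growth of vehicle-treated control cultures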; conditions: S. cerevisiae rad52 mutant growth inhibition, active compounds read high
Method in brief: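 Screen used a yeast mutant impaired in DNA repair. After compound exposure, growth was measured. Values reflect inhibition compared with vehicle-treated cells.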

[2] = NCI Yeast Anticancer Drug Screen. Data for the wt1 strain (AID 149);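 also: 0% = growth of vehicle-treated wt1 cultures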; conditions: S. cerevisiae wt1 strain (SPY 50644) growth inhibition, active compounds read high
Method in brief: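 Measured: growth of wt1 yeast under compound versus vehicle treatment, reported as inhibition.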

[3] = NCI Yeast Anticancer Drug Screen. Data for the rad50EPP+ strain (AID 151);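 also: 0% = growth of vehicle-treated control cultures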; conditions: S. cerevisiae rad50 mutant strain, active compounds read high
Method in brief: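 Exposing the rad50EPP+ strain to each compound, growth was compared with vehicle-only cultures to give inhibition.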

[4] = NCI Yeast Anticancer Drug Screen. Data for the mgt1 strain (AID 153); conditions: S. cerevisiae mgt1 mutant growth inhibition, active compounds read high
Method in brief: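 Genetically defined yeast (mgt1) treated with compound; inhibition of growth expressed against vehicle-treated controls.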

[5] = NCI Yeast Anticancer Drug Screen. Data for the rad50 strain (AID 155);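 also: 0% = growth of vehicle-only cultures of the same strain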; conditions: S. cerevisiae rad50 strain growth inhibition, active compounds read high
Method in brief: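 Growth of the mutant yeast was measured after compound exposure and referenced to vehicle-treated cultures.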

[6] = NCI Yeast Anticancer Drug Screen. Data for the mec2-1 strain (AID 157); conditions: S. cerevisiae mec2-1 strain, active compounds read high
Method in brief: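 Readout is yeast growth inhibition, normalised to vehicle-treated controls, in the mec2-1 strain exposed to compound.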

[7] = NCI Yeast Anticancer Drug Screen. Data for the rad14 strain (AID 159);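 also: 0% = growth of vehicle-treated control cultures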; conditions: S. cerevisiae rad14 strain growth inhibition, active compounds read high
Method in brief: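 Here, inhibition of yeast growth was measured after compound exposure, using a strain with a genetic defect in DNA damage repair and vehicle-treated cultures as the reference.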

[8] = NCI Yeast Anticancer Drug Screen. Data for the CLN2oe strain (AID 163);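 also: 0% = growth of vehicle-only control cultures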; conditions: S. cerevisiae CLN2oe strain, active compounds read high
Method in brief: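 Values reflect how much compound exposure reduced yeast growth, referenced to vehicle-exposed cells. Assay organism is a strain with a defined genetic change affecting cell-cycle control.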

[9] = NCI Yeast Anticancer Drug Screen. Data for the cln2 rad14 strain (AID 165);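 also: 0% = growth equal to vehicle treated cultures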; conditions: S. cerevisiae cln2 rad14 strain, active compounds read high
Method in brief: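 Relative to vehicle controls, growth inhibition of compound-treated cln2 rad14 yeast was recorded.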

[10] = NCI Yeast Anticancer Drug Screen. Data for the bub3 strain (AID 167); conditions: S. cerevisiae bub3 mutant strain, active compounds read high
Method in brief: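 Whole-cell yeast assay. The mutant strain was incubated with compounds, and growth inhibition was determined by comparison with vehicle-treated cells.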

[11] = NCI Yeast Anticancer Drug Screen. Data for the wt2 strain (AID 169);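 also: 0% = growth of vehicle-treated yeast cultures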; conditions: S. cerevisiae wt2 strain growth inhibition, active compounds read high
Method in brief: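 Values express reduction in yeast growth under compound treatment, referenced to vehicle-treated cells.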

[12] = NCI Yeast Anticancer Drug Screen. Data for the mlh1 strain (AID 171);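 also: 0% = growth of vehicle-treated control cultures of the same strain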; conditions: S. cerevisiae mlh1 strain growth inhibition, active compounds read high
Method in brief: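 Steps: expose the defined-mutant yeast strain to compound; expose a parallel culture to vehicle; measure growth; express compound effect as inhibition relative to the vehicle culture.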

[13] = NCI Yeast Anticancer Drug Screen. Data for the sgs1 strain (AID 173);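 also: 0% = growth of vehicle-only control cultures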; conditions: S. cerevisiae sgs1 mutant, active compounds read high
Method in brief: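 Treat defined-mutant yeast with compound; measure growth; calculate inhibition relative to vehicle-treated cells.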

[14] = NCI Yeast Anticancer Drug Screen. Data for the mlh1 rad18 strain (AID 175); conditions: S. cerevisiae mlh1 rad18 strain growth inhibition, active compounds read high
Method in brief: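 Test agents were incubated with a yeast strain of defined genotype (DNA damage repair defect). Inhibition of growth was derived by comparison with vehicle-exposed cultures.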

[15] = NCI Yeast Anticancer Drug Screen. Data for the rad18 strain (AID 177); conditions: S. cerevisiae rad18 mutant growth inhibition, active compounds read high
Method in brief: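 A genetically defined yeast mutant impaired in DNA damage repair was treated with test compounds, then its growth was measured against cultures receiving vehicle alone.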

[16] = NCI Yeast Anticancer Drug Screen. Data for the sgs1 mgt1 strain (AID 161);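 also: 0% = growth of cultures given vehicle only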; conditions: S. cerevisiae sgs1 mgt1 strain, active compounds read high
Method in brief: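 Yeast cells carrying a defined DNA-repair defect were exposed to test compounds. Growth inhibition was measured relative to vehicle-treated controls.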

[17] = at 5.0 µM (retest, dose inferred, filed as 0.5)
[18] = at 50.0 µM (retest, dose inferred, filed as 5.0)

Measured: growth inhibition

CN1C(=O)c2ccc3ccccc3c2C1=O
active: [5]; at 50.0 µM 84.5% | [5]; at 100.0 µM 70%
inactive: [1]; at 1.2 µM 7% | [1]; at 3.7 µM 11% | [1]; at 11.0 µM 35% | [1]; at 33.0 µM 53% | [1]; at 100.0 µM 68% | [2]; at 1.2 µM 2% | [2]; at 3.7 µM 3% | [2]; at 11.0 µM 17% | [2]; at 33.0 µM 25% | [2]; at 100.0 µM 25% | [3]; at 1.2 µM 8% | [3]; at 3.7 µM 12% | [3]; at 11.0 µM 42% | [3]; at 33.0 µM 58% | [3]; at 100.0 µM 52% | [4]; at 1.2 µM 1% | [4]; at 3.7 µM 1% | [4]; at 11.0 µM 20% | [4]; at 33.0 µM 18% | [4]; at 100.0 µM 25% | [5]; at 1.2 µM 12% | [5]; at 3.7 µM 32% | [5]; [17] 4% | [5]; at 11.0 µM 61% | [5]; at 33.0 µM 63% | [5]; [18] 62% | [6]; at 1.2 µM -5% | [6]; at 3.7 µM 0% | [6]; [17] 0% | [6]; at 11.0 µM 0% | [6]; at 33.0 µM 17% | [6]; [18] 29% | [6]; at 50.0 µM 41.9% | [6]; at 100.0 µM 26% | [7]; at 1.2 µM 3% | [7]; at 3.7 µM 8% | [7]; at 11.0 µM 20% | [7]; at 33.0 µM 32% | [7]; at 100.0 µM 43% | [8]; at 1.2 µM 3% | [8]; at 3.7 µM 6% | [8]; at 11.0 µM 18% | [8]; at 33.0 µM 21% | [8]; at 100.0 µM 27% | [9]; [17] -39% | [9]; [18] 6% | [9]; at 50.0 µM 33.4% | [10]; at 1.2 µM 6% | [10]; at 3.7 µM 8% | [10]; [17] 4% | [10]; at 11.0 µM 37% | [10]; at 33.0 µM 35% | [10]; [18] 37% | [10]; at 50.0 µM 48.8% | [10]; at 100.0 µM 32% | [11]; at 1.2 µM 2% | [11]; at 3.7 µM 3% | [11]; at 11.0 µM 12% | [11]; at 33.0 µM 24% | [11]; at 100.0 µM 39% | [12]; at 1.2 µM 2% | [12]; at 3.7 µM 3% | [12]; at 11.0 µM 22% | [12]; at 33.0 µM 29% | [12]; at 100.0 µM 27% | [13]; at 1.2 µM 0% | [13]; at 3.7 µM 1% | [13]; at 11.0 µM 14% | [13]; at 33.0 µM 25% | [13]; at 100.0 µM 42% | [14]; [17] -25% | [14]; [18] 40% | [14]; at 50.0 µM 23.3% | [15]; at 1.2 µM 6% | [15]; at 3.7 µM 15% | [15]; at 11.0 µM 45% | [15]; at 33.0 µM 39% | [15]; at 100.0 µM 35%

CCOC(=O)COc1c(OC)cc(C2C3=C(COC3=O)Oc3cc4c(cc32)OCO4)cc1OC (stereo not drawn)
active: [9]; at 50.0 µM 71%
inactive: [1]; at 1.2 µM 2% | [1]; at 3.7 µM 1% | [1]; at 11.0 µM 0% | [1]; at 33.0 µM 8% | [1]; at 100.0 µM 23% | [2]; at 1.2 µM 1% | [2]; at 3.7 µM 2% | [2]; at 11.0 µM 4% | [2]; at 33.0 µM 3% | [2]; at 100.0 µM 6% | [3]; at 1.2 µM -2% | [3]; at 3.7 µM -16% | [3]; at 11.0 µM -22% | [3]; at 33.0 µM -11% | [3]; at 100.0 µM 15% | [4]; at 1.2 µM -3% | [4]; at 3.7 µM 2% | [4]; at 11.0 µM 0% | [4]; at 33.0 µM 16% | [4]; at 100.0 µM 8% | [5]; at 1.2 µM 1% | [5]; at 3.7 µM 0% | [5]; [17] -4% | [5]; at 11.0 µM 1% | [5]; at 33.0 µM 3% | [5]; [18] -1% | [5]; at 50.0 µM 2.85% | [5]; at 100.0 µM 8% | [6]; at 1.2 µM -1% | [6]; at 3.7 µM 0% | [6]; [17] -8% | [6]; at 11.0 µM -2% | [6]; at 33.0 µM 1% | [6]; [18] -4% | [6]; at 50.0 µM 26.8% | [6]; at 100.0 µM 17% | [16]; [17] -9% | [16]; [18] 19% | [16]; at 50.0 µM 14.7% | [8]; at 1.2 µM -2% | [8]; at 3.7 µM -3% | [8]; at 11.0 µM 5% | [8]; at 33.0 µM 2% | [8]; at 100.0 µM 10% | [9]; [17] -1% | [9]; [18] 29% | [10]; at 1.2 µM -4% | [10]; at 3.7 µM 0% | [10]; [17] -13% | [10]; at 11.0 µM 0% | [10]; at 33.0 µM 6% | [10]; [18] 19% | [10]; at 50.0 µM 28.2% | [10]; at 100.0 µM 13% | [11]; at 1.2 µM 0% | [11]; at 3.7 µM 0% | [11]; at 11.0 µM 1% | [11]; at 33.0 µM 3% | [11]; at 100.0 µM 12% | [12]; at 1.2 µM 1% | [12]; at 3.7 µM -1% | [12]; at 11.0 µM -1% | [12]; at 33.0 µM 2% | [12]; at 100.0 µM 12% | [13]; at 1.2 µM 0% | [13]; at 3.7 µM 2% | [13]; at 11.0 µM 1% | [13]; at 33.0 µM 9% | [13]; at 100.0 µM 28% | [14]; [17] -10% | [14]; [18] 49% | [14]; at 50.0 µM -4.55% | [15]; at 1.2 µM 0% | [15]; at 3.7 µM -2% | [15]; at 11.0 µM -11% | [15]; at 33.0 µM -2% | [15]; at 100.0 µM 3%
